Test results taken from PubChem BioAssay.
Values without a mark were called inactive. How the calls were made is not given here.

What follows are molecules tested against Pantothenate synthetase (Mycobacterium tuberculosis (strain ATCC 25618 / H37Rv)) (UniProt P9WIL5) (assay: Recombinant Mtb pantothenate synthetase (PanC) inhibitors, coupled enzyme, confirmatory (AID 375;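 further: 0% = full reaction with vehicle and 100% = no enzyme background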)). Conditions: coupled enzyme assay; at 10 µM, hits give high values.
Chain of Pantothenate synthetase (Mycobacterium tuberculosis (strain ATCC 25618 / H37Rv)) (P9WIL5 whole entry, looked up): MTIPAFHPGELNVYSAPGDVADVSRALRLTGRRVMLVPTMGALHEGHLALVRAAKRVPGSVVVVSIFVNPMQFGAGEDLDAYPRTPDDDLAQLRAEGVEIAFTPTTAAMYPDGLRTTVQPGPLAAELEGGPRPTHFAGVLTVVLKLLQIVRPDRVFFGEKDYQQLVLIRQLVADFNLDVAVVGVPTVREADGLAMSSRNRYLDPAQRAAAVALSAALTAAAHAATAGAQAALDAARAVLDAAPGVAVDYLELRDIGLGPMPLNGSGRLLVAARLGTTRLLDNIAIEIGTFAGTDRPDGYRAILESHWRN
For `O=C(CSc1nnc(NC(=O)C2CCC2)s1)NC1CC1`, the inhibition was 0%.
In the case of `Cc1c(NC(=O)c2ccc(=O)oc2)c(=O)n(-c2ccccc2)n1C`, the inhibition is reported as 6%.
`CCOc1cc(C2C(C(=O)c3ccccc3)=C(C(=O)OC)Nc3nnnn32)ccc1O` (configuration not stated) showed an inhibition of 0%.
`COc1cccc(-n2c(SCC(=O)N3CCCC3)nc3c([nH]c4ccccc43)c2=O)c1` gave an inhibition of 0%.
Molecule `CCOC(=O)C1=C(C)NC(=O)C(C#N)C1c1ccco1` (configuration not stated) has an inhibition of 5%.
For `O=C(CSc1ncccn1)NCc1ccccc1`, the inhibition was 0%.
With `CSc1nnc(-c2ccccc2)n1C` the inhibition was 7%.
For `O=C(Cn1c(NCCO)nc2ccccc21)c1ccccc1`, the inhibition was 6%.
With `CCCCn1nnc(NC(=O)Cc2ccc(Cl)cc2)n1` the inhibition was 0%.
`Cc1ccc(OCc2nnc(SCC(=O)Nc3ccc4c(c3)OCO4)n2C)cc1` gave an inhibition of 0%.
`CCc1nnc(NC(=O)CSc2nc3ccccc3s2)s1` gave an inhibition of 2%.
`COc1ccc(OCCOC(=O)c2cccc(-n3cnnn3)c2)cc1` was tested, and the inhibition was 0%.
In the case of `O=C(CSc1nnc(Cc2cccs2)n1Cc1ccco1)Nc1cccc(Cl)c1`, the inhibition is reported as 0%.
Work on `Cc1ccc(S(=O)(=O)N2CCN(S(=O)(=O)N(C)C)CC2)cc1` yielded an inhibition of 0%.
For `O=C(Cn1cnc2c(nnn2Cc2ccc(Cl)cc2)c1=O)NCC1CCCO1` (configuration not stated), the inhibition was 0%.
In the case of `COc1ccccc1-n1c(SCC(=O)Nc2ccc3c(c2)OCO3)nc2c(c1=O)SCC2`, the inhibition is reported as 0%.
Molecule `CCOC(=O)C1=C(c2ccccc2)NC(=O)NC1c1ccc(N(C)C)cc1` (configuration not stated) has an inhibition of 0%.
For `O=C(CN1CCN(c2cccc(Cl)c2)CC1)N1CCCC1`, the inhibition was 4%.
Molecule `CCCCn1c(CN(C)Cc2ccccc2)nc2c1c(=O)n(C)c(=O)n2C` has an inhibition of 0%.
For `CCOC(=O)CN1C(=O)C2(OCCCO2)c2ccccc21`, the inhibition was 1%.
Work on `Cc1nnc(SCC(=O)NC(C)(C)C)n1CCc1ccccc1` yielded an inhibition of 0%.
`CCC(=O)N1CCc2cc(S(=O)(=O)CCC(=O)Nc3ccc(F)c(F)c3)ccc21` was tested, and the inhibition was 0%.
